# According to PubChem BioAssay (EPA / NIEHS):
# Results filed as inconclusive are left out. Activity calls are given as the source filed them. How the source made its calls, unless noted: active means hit-call score of the fitted dose curve at least 0.9, where 1 is the maximum; inactive means score below 0.9.
# Experiment: CCTE_Shafer_MEA_dev_correlation_coefficient_mean: CCTE's Neural Network Formation Assay for Mean Correlation Coefficient, Shafer Lab (AID 2284093);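 on AC50: well mean pairwise spike train correlation integrated as AUC over recording days 5 to 12; potency fitted for loss of correlation relative to DMSO vehicle wells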
# Outline: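 Spontaneous activity recorded on days 5, 7, 9 and 12 post-plating; pairwise spike correlations are averaged across active electrodes and collapsed to an area-under-curve. Rat cortical cultures are dosed from plating through 12 days, with compound renewed at media changes.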
Compound,outcome,AC50
O=S(=O)(O)CCC(F)(F)C(F)(F)C(F)(F)C(F)(F)C(F)(F)C(F)(F)C(F)(F)C(F)(F)F,inactive,
OCC(F)(F)C(F)(F)C(F)(F)C(F)(F)C(F)(F)C(F)(F)CO,inactive,
OCCCCC(F)(F)C(F)(F)C(F)(F)C(F)(F)F,inactive,
OC(O)C(F)(F)C(F)(F)F,inactive,
O=C(O)C(F)(F)C(F)(F)C(F)(F)OC(F)(F)F,inactive,
C=CC(=O)OCC(F)(F)C(F)(F)C(F)(F)COC(=O)C=C,,8.13 µM (active)
FC(F)(F)C(F)(F)C(F)(F)C(F)(F)C(F)(F)C(F)(F)C(F)(F)CCI,inactive,
OCC(O)CC(F)(F)C(F)(F)C(F)(F)C(F)(F)F (centres undefined),inactive,
NC(=O)C(F)(F)C(F)(F)C(F)(F)F,inactive,
CNS(=O)(=O)C(F)(F)C(F)(F)C(F)(F)C(F)(F)C(F)(F)C(F)(F)C(F)(F)C(F)(F)F,inactive,
NC(O)(C(F)(F)F)C(F)(F)F,inactive,
NC(=O)C(F)(F)C(F)(F)C(F)(F)C(F)(F)C(N)=O,inactive,
OCC(F)(F)C(F)(F)C(F)(F)C(F)(F)C(F)(F)C(F)(F)C(F)(F)C(F)(F)CO,,24.1 µM (active)
NC(=O)C(F)(F)C(F)(F)C(F)(F)C(F)F,inactive,
C=CC(=O)OCCC(F)(F)C(F)(F)C(F)(F)C(F)(F)F,,15 µM (active)
CCN(CCO)S(=O)(=O)C(F)(F)C(F)(F)C(F)(F)C(F)(F)C(F)(F)C(F)(F)C(F)(F)C(F)(F)F,inactive,
OCC(F)(F)C(F)(F)C(F)(F)CO,inactive,
CO[Si](C)(CCC(F)(F)C(F)(F)C(F)(F)C(F)(F)C(F)(F)C(F)(F)F)OC,inactive,
O=S(=O)(O)CCC(F)(F)C(F)(F)C(F)(F)C(F)(F)F,inactive,

# Experiment: CCTE_Mundy_HCI_hNP1_Pro_ResponderAvgInten: CCTE's Proliferation Assay in human neuroprogenitor cells, Mundy Lab (AID 2284224; active means hit-call score of the fitted dose curve at least 0.9, where 1 is the maximum;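 further: human neural progenitor cells hNP1 derived from WA09 embryonic stem cells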)
# Outline: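 Proliferation read as average intensity of BrdU-positive cells, imaged at 26.25 h post-dosing: chemical exposure started after 40–44 h culture, BrdU during final 4 h, paraformaldehyde fixation. Positive-direction fit relative to DMSO.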
row,Compound,outcome
1,OCCCCC(F)(F)C(F)(F)C(F)(F)C(F)(F)F,inactive
2,C=CC(=O)OCC(F)(F)C(F)(F)C(F)(F)COC(=O)C=C,inactive
3,OCCCC(F)(F)C(F)(F)C(F)(F)C(F)(F)C(F)(F)C(F)(F)C(F)(F)C(F)(F)F,inactive
4,CCN(CCO)S(=O)(=O)C(F)(F)C(F)(F)C(F)(F)C(F)(F)C(F)(F)C(F)(F)C(F)(F)C(F)(F)F,inactive
5,NC(=O)C(F)(F)C(F)(F)C(F)(F)C(F)(F)C(F)(F)C(F)(F)C(F)(F)F,inactive
